# Several values for one entry are separate records, joined by “and”; a condition that tells them apart may be missing. Equal values may be shown once. Some compounds were tested as several samples or in several runs, with calls that do not always agree. Activity calls are given as the source filed them. The calls were made as follows: active = hit-call score of the fitted dose curve at least 0.9, where 1 is the maximum; inactive = score below 0.9.
# Tests used:
# [1] = read-out: Monocyte Chemoattractant Protein-1 (MCP1), CCL2 (gene 6347); assay: BSK_BF4T_MCP1: BioMAP Diversity Plus: BF4T Assay for Monocyte Chemoattractant Protein-1 (MCP1) Biomarker Activity (AID 2284259); conditions: primary human bronchial epithelial cells with fibroblasts
# Method in brief: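 Co-culture of bronchial epithelial cells and dermal fibroblasts dosed with chemical; MCP-1 measured by ELISA 24 h later. Activity fitted in positive direction versus DMSO; cytotoxicity checked by SRB staining in parallel cultures.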
# [2] = read-out: Intercellular Adhesion Molecule 1 (ICAM1), ICAM1 (gene 3383); assay: BSK_BF4T_ICAM1: BioMAP Diversity Plus: BF4T Assay for Intercellular Adhesion Molecule 1 (ICAM1) Biomarker Activity (AID 2284260); conditions: primary human bronchial epithelial cells with fibroblasts
# Method in brief: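 Co-culture of human bronchial epithelial cells and dermal fibroblasts exposed 24 h to chemical; cell-surface ICAM-1 quantified by ELISA. Parallel SRB total-protein staining assessed cytotoxicity; activity fitted relative to DMSO.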
# [3] = read-out: Interleukin-8 (IL8), CXCL8 (gene 3576); assay: BSK_MyoF_IL8: BioMAP Diversity Plus: MyoF Assay for Interleukin-8 (IL8) Biomarker Activity (AID 2284261); conditions: primary human lung fibroblasts
# Method in brief: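 IL-8 quantified by ELISA after 24 h compound exposure of primary human lung fibroblasts. SRB staining of parallel cultures flagged cytotoxicity; DMSO served as baseline.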
# CD90, THY1 (gene 7070) = assay: BSK_BF4T_CD90: BioMAP Diversity Plus: BF4T Assay for CD90 Biomarker Activity (AID 2284262); conditions: primary human bronchial epithelial cells with fibroblasts
# Method in brief: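 Co-culture of human bronchial epithelial cells and dermal fibroblasts, 24 h compound exposure. Cell-surface CD90 measured by ELISA relative to DMSO; parallel SRB total-protein staining for cytotoxicity.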
# [4] = read-out: Interleukin-8 (IL8), CXCL8 (gene 3576); assay: BSK_BF4T_IL8: BioMAP Diversity Plus: BF4T Assay for Interleukin-8 (IL8) Biomarker Activity (AID 2284263); conditions: primary human bronchial epithelial cells with fibroblasts
# Method in brief: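 Human bronchial epithelial cells with dermal fibroblasts co-culture; IL-8 measured by ELISA 24 hours after dosing, fitted vs DMSO. Cytotoxicity tracked in parallel cultures by SRB total-protein staining.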
# [5] = read-out: Interleukin-1 alpha (IL1a), IL1A (gene 3552); assay: BSK_BF4T_IL1a: BioMAP Diversity Plus: BF4T Assay for Interleukin-1 alpha (IL1a) Biomarker Activity (AID 2284264); conditions: primary human bronchial epithelial cells with fibroblasts
# Method in brief: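 Human bronchial epithelial cells co-cultured with dermal fibroblasts, dosed and read at 24 h. Secreted/surface IL-1α quantified by ELISA; gain-of-signal fitted relative to DMSO baseline. Parallel SRB total-protein staining tracked cytotoxicity.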
# Decorin, DCN (gene 1634) = assay: BSK_MyoF_Decorin: BioMAP Diversity Plus: MyoF Assay for Decorin Biomarker Activity (AID 2284265); conditions: primary human lung fibroblasts
# Method in brief: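 Decorin protein was quantified by ELISA 24 h after chemical addition to primary human lung fibroblasts and analysed as increase over DMSO. Cytotoxicity was tracked in parallel cultures by SRB total-protein staining read at 560 nm.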
# KRT18 (gene 3875) = assay: BSK_BF4T_Keratin818: BioMAP Diversity Plus: BF4T Assay for Keratin 818 Biomarker Activity (AID 2284266); conditions: primary human bronchial epithelial cells with fibroblasts
# Method in brief: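 Co-culture of human bronchial epithelial cells and dermal fibroblasts, chemical exposure 24 h. Keratin 8/18 measured by ELISA; positive-direction fit vs DMSO. SRB total protein run in parallel cultures for cytotoxicity.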
# [6] = BSK_MyoF_SRB: Viability Assessment in the BioMAP Diversity Plus: MyoF Assay (AID 2284267); conditions: primary human lung fibroblasts;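 also: total protein by SRB absorbance in parallel cultures as cytotoxicity measure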
# Method in brief: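 Read-out is SRB absorbance at 560 nm, reflecting total protein in parallel lung fibroblast cultures harvested 24 h after compound addition. Cells were TCA-fixed (10%) and stained with 0.1% SRB; activity is referenced to DMSO.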
# [7] = read-out: Matrix Metallopeptidase 1 (MMP1), MMP1 (gene 4312); assay: BSK_MyoF_MMP1: BioMAP Diversity Plus: MyoF Assay for Matrix Metallopeptidase 1 (MMP1) Biomarker Activity (AID 2284268); conditions: primary human lung fibroblasts
# Method in brief: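 Human lung fibroblasts (MyoF system) exposed to chemical for 24 h in 96-well format; MMP1 biomarker quantified by ELISA, with activity fitted in the positive direction relative to DMSO baseline.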
# [8] = read-out: TIMP metallopeptidase inhibitor 1 (TIMP1), TIMP1 (gene 7076); assay: BSK_MyoF_TIMP1: BioMAP Diversity Plus: MyoF Assay for TIMP metallopeptidase inhibitor 1 (TIMP1) Biomarker Activity (AID 2284269); conditions: primary human lung fibroblasts
# Method in brief: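 TIMP-1 levels were determined by ELISA in human lung fibroblasts treated for 24 h. DMSO served as negative control and baseline for upward curve fitting.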
# [9] = read-out: Matrix Metallopeptidase 1 (MMP1), MMP1 (gene 4312); assay: BSK_BF4T_MMP1: BioMAP Diversity Plus: BF4T Assay for Matrix Metallopeptidase 1 (MMP1) Biomarker Activity (AID 2284270); conditions: primary human bronchial epithelial cells with fibroblasts
# Method in brief: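 Co-culture of human bronchial epithelial cells and dermal fibroblasts; MMP-1 levels measured by ELISA 24 hours after chemical dosing, relative to DMSO. Cytotoxicity checked in parallel cultures by SRB total-protein staining.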
# [10] = read-out: Matrix Metallopeptidase 3 (MMP3), MMP3 (gene 4314); assay: BSK_BF4T_MMP3: BioMAP Diversity Plus: BF4T Assay for Matrix Metallopeptidase 3 (MMP3) Biomarker Activity (AID 2284271); conditions: primary human bronchial epithelial cells with fibroblasts
# Method in brief: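 Co-culture of human bronchial epithelial cells and dermal fibroblasts dosed 24 h; MMP-3 measured by ELISA, positive-direction fit versus DMSO. Cytotoxicity tracked by SRB total-protein staining (560 nm) in parallel cultures.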
# [11] = read-out: Tissue plasminogen activator (tPA), PLAT (gene 5327); assay: BSK_BF4T_tPA: BioMAP Diversity Plus: BF4T Assay for Tissue plasminogen activator (tPA) Biomarker Activity (AID 2284272); conditions: primary human bronchial epithelial cells with fibroblasts
# Method in brief: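 tPA level quantified by ELISA at 24 h post-treatment in bronchial epithelial/dermal fibroblast co-cultures, gain of signal scored against DMSO baseline. Parallel cultures stained with 0.1% SRB (560 nm) to flag overt cytotoxicity.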
# [12] = read-out: Plasminogen Activator Inhibitor-1 (PAI1), SERPINE1 (gene 5054); assay: BSK_BF4T_PAI1: BioMAP Diversity Plus: BF4T Assay for Plasminogen Activator Inhibitor-1 (PAI1) Biomarker Activity (AID 2284273); conditions: primary human bronchial epithelial cells with fibroblasts
# Method in brief: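 Co-culture of human bronchial epithelial cells and dermal fibroblasts exposed to compound for 24 h. PAI-1 measured by ELISA; activity fitted in positive direction versus DMSO. Parallel SRB staining assessed overt cytotoxicity.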
# [13] = BSK_BF4T_SRB: Viability Assessment in the BioMAP Diversity Plus: BF4T Assay (AID 2284274); conditions: primary human bronchial epithelial cells with fibroblasts;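 also: total cell protein by sulforhodamine B staining as a cytotoxicity measure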
# Method in brief: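 Co-culture of human bronchial epithelial cells and dermal fibroblasts (BioMAP BF4T) exposed 24 h. Total protein by sulforhodamine B staining (0.1% SRB after 10% TCA fixation, 560 nm) in parallel cultures; fitted vs DMSO.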
# [14] = read-out: urokinase Plasminogen Activator (uPA), PLAU (gene 5328); assay: BSK_BF4T_uPA: BioMAP Diversity Plus: BF4T Assay for urokinase Plasminogen Activator (uPA) Biomarker Activity (AID 2284275); conditions: primary human bronchial epithelial cells with fibroblasts
# Method in brief: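 Co-culture of human bronchial epithelial cells and dermal fibroblasts; uPA quantified by ELISA 24 hours after dosing, fitted relative to DMSO. Parallel SRB total-protein staining assessed overt cytotoxicity.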
# [15] = read-out: Matrix Metallopeptidase 9 (MMP9), MMP9 (gene 4318); assay: BSK_BF4T_MMP9: BioMAP Diversity Plus: BF4T Assay for Matrix Metallopeptidase 9 (MMP9) Biomarker Activity (AID 2284276); conditions: primary human bronchial epithelial cells with fibroblasts
# Method in brief: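 Co-culture of human bronchial epithelial cells and dermal fibroblasts dosed for 24 h; MMP-9 quantified by ELISA and fitted upward versus DMSO. Cytotoxicity monitored in parallel cultures by SRB total-protein staining at the biomarker time point.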
# [16] = read-out: Interleukin-8 (IL8), CXCL8 (gene 3576); assay: BSK_IMphg_IL8: BioMAP Diversity Plus: IMphg Assay for Interleukin-8 (IL8) Biomarker Activity (AID 2284277); conditions: primary human endothelial cells with macrophages
# Method in brief: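 Co-culture of human venular endothelial cells and macrophages exposed to chemicals for 24 h; IL-8 quantified by ELISA and compared against the DMSO baseline, with SRB total-protein staining in parallel cultures for cytotoxicity.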
# [17] = read-out: Intercellular Adhesion Molecule 1 (ICAM1), ICAM1 (gene 3383); assay: BSK_BE3C_ICAM1: BioMAP Diversity Plus: BE3C Assay for Intercellular Adhesion Molecule 1 (ICAM1) Biomarker Activity (AID 2284278); conditions: primary human bronchial epithelial cells
# Method in brief: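 Human primary bronchial epithelial cultures; compound added; 24 h incubation; cell-surface ICAM-1 measured by ELISA; signal increase fitted relative to DMSO negative control.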
structure (smiles),measurement,setting,value
CCNS(=O)(=O)C(F)(F)C(F)(F)C(F)(F)C(F)(F)C(F)(F)C(F)(F)C(F)(F)C(F)(F)F,AC50,[1],18.6 µM (active) and 22.6 µM (active)
same,AC50,[2],30 µM (active) and 25 µM (active)
same,AC50,[3],41.5 µM (active) and 45.6 µM (active)
same,outcome,"CD90, THY1 (gene 7070)",inactive
same,outcome,[4],inactive
same,AC50,[5],36.5 µM (active) and 44.4 µM (active)
same,AC50,"Decorin, DCN (gene 1634)",40.9 µM (active) and 45.6 µM (active)
same,AC50,KRT18 (gene 3875),15.3 µM (active) and 22.5 µM (active)
same,AC50,[6],48.8 µM (active) and 50.9 µM (active)
same,outcome,[7],inactive
same,AC50,[8],38.9 µM (active) and 31.6 µM (active)
same,AC50,[9],30 µM (active)
same,outcome,[10],inactive
same,AC50,[11],7.68 µM (active) and 8.65 µM (active)
same,AC50,[12],41.2 µM (active)
same,outcome,[12],inactive
same,AC50,[13],44.7 µM (active) and 41.4 µM (active)
same,AC50,[14],47.3 µM (active)
same,outcome,[14],inactive
same,AC50,[15],30 µM (active) and 39.9 µM (active)
same,AC50,[16],21.3 µM (active) and 27.2 µM (active)
same,AC50,[17],40.3 µM (active)
same,outcome,[17],inactive
